{"source": "ChEMBL document CHEMBL4888484", "about": "“Replenishing the malaria drug discovery pipeline: Screening and hit evaluation of the MMV Hit Generation Library 1 (HGL1) against asexual blood stage Plasmodium falciparum ,using a nano luciferase reporter read-out” (2022)", "note": "In all, about 4,800 compounds went through this assay and about 410 (8.5%) showed an effect of 50% or more. This is one part of a sample in which strong results are shown more often than they occur.", "data": [{"system": "Plasmodium falciparum", "assay": "Confirmatory screen in NF54 pLDH assay, in single point, at 2uM, 72h", "assay_type": "functional, Erythrocyte", "conditions": "timepoint 72 hour", "units": {"% Inhibition": "%"}, "values": [{"smiles": "Cc1cc(NCc2noc(-c3ccsc3)n2)ccc1C(N)=O", "% Inhibition": 5}, {"smiles": "CC1CCN(C(=O)NCC2CCC(F)(F)CC2)CC1n1ccnc1", "note": "(stereo not given)", "% Inhibition": 12}, {"smiles": "Cc1cc(=O)[nH]c(N2CCCCCC2)n1", "% Inhibition": 8}, {"smiles": "CCC(CC)C(=O)Nc1cc(C2CC2)nn1-c1nc(-c2ccccc2)cc(=O)[nH]1", "% Inhibition": 45}, {"smiles": "O=C(NCc1cccc(Cl)c1)[C@H]1CCCN(c2nc3cccnc3n(Cc3ccccc3)c2=O)C1", "% Inhibition": -7}, {"smiles": "Cc1nccc(O[C@H]2CCCN(C(=O)CN3CCN(c4ccccc4)C3=O)C2)n1", "% Inhibition": 9}, {"smiles": "Cc1cc(=O)[nH]c(-n2nc(C3CC3)cc2NC(=O)C(c2ccccc2)c2ccccc2)n1", "% Inhibition": 87}, {"smiles": "O=c1c2cc(F)c(F)cc2ncn1C[C@@H](O)CC1CCCC1", "% Inhibition": 9}, {"smiles": "COc1ccccc1Cn1cnc2c1c(=O)n(C1CCCCC1)c(=O)n2-c1ccccc1Cl", "% Inhibition": 90}, {"smiles": "CC(C)(C)c1nc(Cn2cnc3ncc(Br)cc32)no1", "% Inhibition": 6}, {"smiles": "Cc1ccc(S(=O)(=O)N2CC[C@H](CC(=O)NCc3ccccc3)C2)c(C)c1", "% Inhibition": -22}, {"smiles": "O=C(Cc1cccc2ccccc12)NC(C1CC1)C1CC1", "% Inhibition": -12}, {"smiles": "CN(Cc1cnn(-c2ccccc2)n1)c1ncnc2[nH]ncc12", "% Inhibition": 10}, {"smiles": "CCCCCC1CCC(c2ccc(-c3ccc(CC)cn3)cc2F)CC1", "note": "(stereo not given)", "% Inhibition": 7}, {"smiles": "CCc1ccc(CS(=O)(=O)NC(=O)c2cn3ccnc3s2)cc1", "% Inhibition": 4}, {"smiles": "Cc1cc(F)c(C(=O)Nc2nc(-c3cnn(C)c3)cs2)cc1F", "% Inhibition": -4}, {"smiles": "O=C(NCC(F)(F)F)Nc1ccc(CO)cc1", "% Inhibition": 3}, {"smiles": "O=C(NCc1ccco1)c1nc(-c2ccncc2)cs1", "% Inhibition": 10}, {"smiles": "CCCCN1CCN(C(=O)CN2CCN(Cc3ccc(F)cc3Cl)C2=O)CC1", "% Inhibition": 1}, {"smiles": "CCc1ccc(C2=C[C@@H](c3cccc(OC)c3)n3ncc(C(=O)Nc4ccc(C)cc4)c3N2)cc1", "% Inhibition": 70}, {"smiles": "CC(C(=O)N1CCCC1c1cccs1)N(C)Cc1ncnn1C", "note": "(stereo not given)", "% Inhibition": 4}, {"smiles": "Brc1cc(Br)c2nc(-c3ccc(C4CCCCC4)cc3)ccc2c1", "% Inhibition": 12}, {"smiles": "CN(Cc1ccsc1)C(=O)c1cc2ccccc2[nH]1", "% Inhibition": 17}, {"smiles": "Cc1cccc(NC(=O)CCC(=O)OCC(F)(F)F)c1C", "% Inhibition": -1}, {"smiles": "O=C(NCCN1CCCC1)c1ccc2nc(-c3ccc(Cl)cc3)cn2c1", "% Inhibition": 70}, {"smiles": "Cc1cccc(NC(=O)CC(C)(C)CC(=O)O)c1C", "% Inhibition": 13}, {"smiles": "Cc1cc2c(OC[C@@H](O)CN3CCOCC3)cccc2[nH]1", "% Inhibition": -7}, {"smiles": "CC1CCCC(C)N1C(=O)CN(C)c1cccc2cccnc12", "note": "(stereo not given)", "% Inhibition": 4}, {"smiles": "CCc1ccc(NC(=O)[C@H]2CCCN(c3nc4cccnc4n(Cc4ccccc4)c3=O)C2)cc1", "% Inhibition": -14}, {"smiles": "COc1cccc2c(N3CC[C@]4(CNC(=O)C4)C3)nccc12", "% Inhibition": 2}]}]}
